Measurements: the supplement of paper PMC6992640
± gives the standard deviation of the averaged measurements.

Columns and labels:
Experiment in all cases: cell viability (% of vehicle); higher = less cytotoxic
Conditions in all cases: 10 µM; 72 h
HCI01 = tested on: HCI01 (cells of a triple-negative basal-like breast cancer xenograft)
HCI03 = tested on: HCI03 (cells of an ER-positive luminal breast cancer xenograft)
HCI09 = tested on: HCI09 (cells of a triple-negative luminal androgen receptor type breast cancer xenograft)
HCI11 = tested on: HCI11 (cells of an ER-positive luminal breast cancer xenograft)
HCI16 = tested on: HCI16 (cells of a triple-negative basal-like breast cancer xenograft)
UCD52 = tested on: UCD52 (cells of a triple-negative basal-like breast cancer xenograft)
WHIM2 = tested on: WHIM2 (cells of a triple-negative basal-like breast cancer xenograft)
WHIM30 = tested on: WHIM30 (cells of a triple-negative basal-like breast cancer xenograft)
HCI13 = tested on: HCI13 (cells of an ER-positive luminal breast cancer xenograft)
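Note: PDX cells carrying CMV promoter-driven luciferase, viability read as total photon flux per second by IVIS imaging following D-luciferin, vehicle control 0.1% DMSO.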

| Compound | cell viability (HCI01) | cell viability (HCI03) | cell viability (HCI09) | cell viability (HCI11) | cell viability (HCI16) | cell viability (UCD52) | cell viability (WHIM2) | cell viability (WHIM30) | cell viability (HCI13) |
| --- | --- | --- | --- | --- | --- | --- | --- | --- | --- |
| C[C@@H]1C[C@H]2[C@H]3CCC4=CC(=O)C=C[C@]4(C)[C@@]3(F)[C@@H](O)C[C@]2(C)[C@@]1(O)C(=O)CO [Dexamethasone (DHAP)] | 128 ± 28 | 138 | 148 ± 54 | 114 | 180 | 168.4 ± 1.4 | 83.4 ± 20 | 189 ± 29 |  |
| CC(C)c1cc(C(=O)N2Cc3ccc(CN4CCN(C)CC4)cc3C2)c(O)cc1O | 116 ± 49 | 43.7 | 25.4 ± 3.1 | 124 | 109 | 77.1 ± 2.9 | 75.3 ± 3.1 | 176 ± 25 |  |
| CCC(=O)OCC(=O)C1(OC(=O)CC)C(C)CC2C3CCC4=CC(=O)C=CC4(C)C3(Cl)C(O)CC21C (stereo unspecified) [Beclomethasone dipropionate] | 131 ± 100 | 182 | 144 ± 8.8 | 123 | 175 | 133 ± 3.9 | 128 ± 3.2 | 123 ± 10 |  |
| CCC1OC(=O)C(C)C(OC2CC(C)(OC)C(O)C(C)O2)C(C)C(OC2OC(C)CC(N(C)C)C2O)C(C)(O)CC(C)CN(C)C(C)C(O)C1(C)O (stereo unspecified) [Azithromycin] | 145 ± 30 | 137 | 116 ± 5.9 | 121 | 124 | 105 ± 26 | 114.9 ± 1.1 | 119 ± 24 |  |
| CCCC1O[C@@H]2C[C@H]3[C@@H]4CCC5=CC(=O)C=C[C@]5(C)[C@H]4[C@@H](O)C[C@]3(C)[C@]2(C(=O)CO)O1 (stereo partly specified) [Budesonide] | 113 ± 30 | 102 | 164 ± 40 | 140 | 173 | 141 ± 9.5 | 74.4 ± 20 |  |  |
| C=CCNC1=C2CC(C)CC(OC)C(O)C(C)C=C(C)C(OC(N)=O)C(OC)C=CC=C(C)C(=O)NC(=CC1=O)C2=O (stereo unspecified) | 105 ± 37 | 57.1 | 26.7 ± 0.77 | 72.5 | 106 | 91.6 ± 5.4 | 63.25 ± 0.14 | 85.1 ± 8.4 |  |
| C#CC1(O)CCC2C3CCC4=CC(=O)CCC4C3CCC21C (stereo unspecified) [Norethindrone] | 91.4 ± 26 | 134 | 93.6 ± 6.6 | 97.8 | 128 | 93.3 ± 11 | 93.1 ± 21 |  |  |
| CCCc1nc(C(C)(C)O)c(C(=O)O)n1Cc1ccc(-c2ccccc2-c2nn[nH]n2)cc1 [Olmesartan] | 117 ± 4 | 121 | 130 ± 18 | 113 | 136 | 121 ± 15 | 91.2 ± 3.6 | 154 ± 25 |  |
| O=C(Nc1cccc2c(=O)cc(-c3nn[nH]n3)oc12)c1ccc(OCCCCc2ccccc2)cc1 [Pranlukast] | 96.3 ± 9.7 | 97.5 | 64 ± 5.3 | 101 | 147 | 102 ± 2.1 | 65.3 ± 11 | 152 ± 11 |  |
| NCC(O)c1ccc(O)c(O)c1.O.O=C(O)C(O)C(O)C(=O)O (stereo unspecified) [Noradrenaline bitartrate monohydrate] | 86.8 ± 21 | 152 | 133 ± 34 | 124 | 160 | 142 ± 4.8 | 73 ± 14 |  |  |
| CC12CCC3c4ccc(O)cc4CCC3C1CCC2O (stereo unspecified) [Estradiol] | 99.8 ± 4.7 | 111 | 91.4 ± 4.4 | 93 | 91.4 | 85.9 ± 4.8 | 108 ± 28 | 74.2 ± 6.9 |  |
| CCCCCC(O)C=CC1C(O)CC(=O)C1CCCCCCC(=O)O (stereo unspecified) [Alprostadil] | 86.5 ± 76 | 124 | 145 ± 75 | 104 | 175 | 124 ± 2.3 | 147 ± 12 | 141 ± 4.9 |  |
| O=C(CCCN1CCN(c2ccccn2)CC1)c1ccc(F)cc1 [Azaperone] | 119 ± 25 | 114 | 96.7 ± 2.1 | 121 | 151 | 66.9 ± 13 | 98.3 ± 4.7 | 85.8 ± 2.8 |  |
| O=NN(CCCl)C(=O)NCCCl [Carmustine] | 106 ± 24 | 166 | 99.9 ± 62 | 83.9 |  | 116 ± 5.4 | 96.23 ± 0.26 | 123 ± 8.1 | 134 ± 22 |
| C#CC1(O)CCC2C3CCc4cc(OC)ccc4C3CCC21C (stereo unspecified) [Mestranol] | 131 ± 12 | 136 | 94.681 ± 0.043 | 106 | 104 | 71.2 ± 21 | 159 ± 12 | 121.2 ± 0.15 |  |
| CC12CCC3c4ccc(O)cc4CCC3C1CCC2=O (stereo unspecified) [Estrone] | 99.5 ± 6.1 | 112 | 97.3 ± 9.7 | 102 | 89.5 | 87.3 ± 6.6 | 113 ± 22 | 153 ± 14 |  |
| Nc1nnc(-c2cccc(Cl)c2Cl)c(N)n1 [Lamotrigine] | 95 ± 12 | 155 | 134 ± 32 | 89.9 | 128 | 112 ± 15 | 96.1 ± 13 | 175 ± 4.1 |  |
| Nc1nc2[nH][nH]nc-2c(=O)n1 [Azaguanine-8] | 158 ± 48 | 146 | 137 ± 21 |  |  | 102 ± 55 | 96.01 ± 0.31 | 119 ± 14 | 150 ± 9.1 |
| CC1CC2C(C(O)CC3(C)C2CCC3(O)C(=O)CO)C2(C)C=CC(=O)C=C12 (stereo unspecified) [Methylprednisolone] | 145 ± 24 | 156 | 123 ± 34 | 136 |  | 154 ± 11 | 119 ± 8.1 | 194 ± 12 |  |
| CC1(C)O[C@@H]2C[C@H]3[C@@H]4C[C@H](F)C5=CC(=O)C=C[C@]5(C)[C@@]4(F)[C@@H](O)C[C@]3(C)[C@]2(C(=O)CO)O1 [Fluocinolone Acetonide] | 84 ± 59 | 154 | 132 ± 27 | 120 |  | 131 ± 17 | 109 ± 34 |  |  |

| Compound | cell viability (HCI01) | cell viability (HCI03) | cell viability (HCI09) | cell viability (HCI11) | cell viability (HCI16) | cell viability (UCD52) | cell viability (WHIM2) | cell viability (WHIM30) | cell viability (HCI13) |
| --- | --- | --- | --- | --- | --- | --- | --- | --- | --- |
| CC12CCC(=O)C=C1CCC1C2C(O)CC2(C)C1CCC2(O)C(=O)CO (stereo unspecified) [Hydrocortisone] | 103 ± 13 | 126 | 132 ± 57 | 113 |  | 124 ± 4.5 | 95.6 ± 4.8 | 198 ± 13 |  |
| O=c1c(-n2ccnn2)c[nH]n1-c1cc(N2CCOCC2)ncn1 [Molidustat (BAY85-3934)] | 142 ± 4.8 | 121 | 27.2 ± 1.8 | 121 |  | 163 ± 3.5 | 104 ± 7.3 |  |  |
| CC(=O)OCC(=O)[C@@]12OC(C)(C)O[C@@H]1C[C@H]1[C@@H]3C[C@H](F)C4=CC(=O)C=C[C@]4(C)[C@@]3(F)[C@@H](O)C[C@@]12C [Fluocinonide] | 75.9 ± 53 | 179 | 127 ± 39 | 129 |  | 156 ± 2.6 | 94.6 ± 31 | 175.6 ± 0.94 |  |
| CC1CC2C3CCC4=CC(=O)C=CC4(C)C3(Cl)C(O)CC2(C)C1(OC(=O)c1ccco1)C(=O)CCl (stereo unspecified) [Mometasone furoate] | 94.8 ± 29 | 151 | 118 ± 30 | 115 |  | 139.5 ± 0.18 | 83.5 ± 7.3 |  |  |
| CCCC(=O)OC1(C(=O)COC(C)=O)CCC2C3CC(F)C4=CC(=O)C=CC4(C)C3(F)C(O)CC21C (stereo unspecified) [Difluprednate] | 110 ± 13 | 137 | 134 ± 37 | 116 |  | 177 ± 21 | 128 ± 7.3 | 175 ± 11 |  |
| C#CC1(O)CCC2C3CCC4=CC(=O)CCC4C3CCC21CC (stereo unspecified) [Levonorgestrel] | 88.7 ± 25 | 127 | 100 ± 12 | 88.5 | 121 | 83.6 ± 6.9 | 91.5 ± 9.7 | 155 ± 2.3 |  |
| O=C([O-])CC(O)CC(O)C=Cc1c(C2CC2)nc2ccccc2c1-c1ccc(F)cc1.O=C([O-])CC(O)CC(O)C=Cc1c(C2CC2)nc2ccccc2c1-c1ccc(F)cc1.[Ca+2] (stereo unspecified) [Pitavastatin Calcium] | 83.9 ± 10 | 78.4 | 53.9 ± 27 |  | 113 | 50.2 ± 1.3 | 67.8 ± 23 | 93.3 ± 4.9 | 148 ± 27 |
| CC(=O)OCC(=O)C1(O)CCC2C3CCC4=CC(=O)C=CC4(C)C3C(O)CC21C (stereo unspecified) [Prednisolone Acetate] | 119 ± 47 | 185 | 134 ± 37 | 123 |  | 152.4 ± 0.65 | 97.2 ± 1.2 | 182 ± 22 |  |
| CCC(=O)OCC(=O)C1(OC(=O)CC)C(C)CC2C3CCC4=CC(=O)C=CC4(C)C3(F)C(O)CC21C (stereo unspecified) [Betamethasone Dipropionate] | 126 ± 23 | 138 | 150 ± 25 | 136 |  | 147 ± 14 | 92.3 ± 26 |  |  |
| CC(C)c1c(C(=O)Nc2ccccc2)c(-c2ccccc2)c(-c2ccc(F)cc2)n1CCC(O)CC(O)CC(=O)[O-].CC(C)c1c(C(=O)Nc2ccccc2)c(-c2ccccc2)c(-c2ccc(F)cc2)n1CCC(O)CC(O)CC(=O)[O-].[Ca+2] (stereo unspecified) [Atorvastatin Calcium] | 89.2 ± 4.2 | 138 | 89.2 ± 26 |  | 140 | 47.7 ± 2.3 | 43.7 ± 10 | 158 ± 5.3 | 95.72 ± 0.31 |
| O[C@@H]1CO[C@H]2[C@@H]1OC[C@@H]2O [Isosorbide] | 115 ± 23 | 147 | 103 ± 2.9 | 102 | 116 | 99.9 ± 3.7 | 107.6 ± 0.11 | 112 ± 15 |  |
| Oc1ccc(OCc2ccccc2)cc1 [Monobenzone] | 187 ± 11 | 180 |  | 157 | 153 | 167 ± 14 | 145 ± 23 |  | 181 ± 4.9 |
| COCCCOc1ccnc(C[S+]([O-])c2nc3ccccc3[nH]2)c1C (stereo unspecified) [Rabeprazole sodium] | 167 ± 75 | 197 | 82.4 ± 28 | 115 |  | 178 ± 5.8 | 135 ± 15 |  |  |
| Cc1ccc(C)c(OCCCC(C)(C)C(=O)O)c1 [Gemfibrozil] | 99.9 ± 25 | 118 | 131 ± 54 | 112 |  | 124 ± 17 | 98.3 ± 12 |  |  |
| CC12C=CC(=O)C=C1CCC1C3CC(O)C(O)(C(=O)CO)C3(C)CC(O)C12F (stereo unspecified) [Triamcinolone] | 117 ± 18 | 176 | 112.2 ± 0.86 | 130 |  | 121 ± 8.9 | 121 ± 18 | 185 ± 5.1 |  |
| CCC(=O)OC1(C(=O)SCF)C(C)CC2C3CC(F)C4=CC(=O)C=CC4(C)C3(F)C(O)CC21C (stereo unspecified) [Fluticasone propionate] | 76.7 ± 52 | 166 | 128 ± 33 | 133 |  | 128 ± 14 | 102 ± 44 |  |  |
| CCC(=O)OC1(C(=O)CCl)C(C)CC2C3CC(F)C4=CC(=O)C=CC4(C)C3(F)C(O)CC21C (stereo unspecified) [Halobetasol Propionate] | 159 ± 6.9 | 152 | 133 ± 96 | 133 |  | 191 ± 18 | 113 ± 9.6 |  |  |
| CC1CC2C3CCC4=CC(=O)C=CC4(C)C3(F)C(O)CC2(C)C1(O)C(=O)CO (stereo unspecified) [Betamethasone] | 130 ± 41 | 177 | 145 ± 32 | 175 |  | 183 ± 2.4 | 130 ± 27 | 184 ± 37 |  |
| N=C(N)NCCCC[C@@H]1NC(=O)CCSSC[C@@H](C(N)=O)NC(=O)[C@@H]2CCCN2C(=O)[C@H](Cc2c[nH]c3ccccc23)NC(=O)[C@H](CC(=O)O)NC(=O)CNC1=O [Eptifibatide] | 101 ± 25 | 148 | 120 ± 79 | 93.4 | 194 | 123 ± 15 | 101 ± 13 | 138 ± 4.8 |  |
| CC1(C)O[C@@H]2C[C@H]3[C@@H]4CCC5=CC(=O)C=C[C@]5(C)[C@H]4[C@@H](O)C[C@]3(C)[C@]2(C(=O)CO)O1 [Desonide] | 84.8 ± 63 | 176 | 117 ± 43 | 125 |  | 144 ± 8.6 | 96.1 ± 15 | 127 ± 17 |  |
